Data from PubChem BioAssay AID743279 (National Center for Advancing Translational Sciences (NCATS), 2014).
The whole screen tested about 360,000 compounds, of which about 17,000 (4.7%) were called active. Roughly 5% stayed inconclusive and do not appear here. No stated cut-off is given here; in the data, active means activity change below about -50%; inconclusive means mostly about -30% to -49%; inactive means weaker than that. This excerpt belongs to a sample that is enriched for actives.

Experiment: qHTS for Inhibitors of Inflammasome Signaling: IL-1-beta AlphaLISA Primary Screen
Details: THP-1 LPS/ATP IL-1B secretion, 16 h; at 57.5 µM, hits give low values
Summary of the method: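 THP-1 cells pretreated 1 hr with compounds (up to 57.5 uM final), then stimulated with LPS (250 ng/mL final) plus ATP (1.25 mM final); secreted IL-1B measured by AlphaLISA after 16 hr, decreased signal indicating inhibition.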
On the % scale 0 is the no-effect control and ±100 the full control effect.

SMILES | activity change
CCOC(=O)NC(=O)/C(C#N)=C\c1ccccc1 | 3.54% (inactive)
Cn1nc(C(F)(F)F)c(C(=O)Nc2cccc(C(F)(F)F)c2)c1SCc1ccc(Cl)cc1 | -81.8% (active)
COc1ccccc1N1CCN(/N=C/c2ccc(O)cc2O)CC1 | -21.9% (inactive)
CCN(C(=O)CN1CCN(Cc2ccccc2)CC1)c1c(N)n(Cc2ccccc2)c(=O)[nH]c1=O | 27.8% (inactive)
O=C1Nc2ccccc2NC(c2ccc3c(c2)OCO3)=C1N(Cc1ccc(F)cc1)C(=O)c1ccco1 | -23.7% (inactive)
Cc1ccccc1-c1nc(CS(=O)(=O)CC(=O)NC(C)c2ccccc2)c(C)o1 (stereo not given) | -61.7% (active)
O=C(NCc1ccco1)c1ccc([N+](=O)[O-])cc1Cl | 15.3% (inactive)
CN1CCN(C(=O)c2ccc(-c3ccc(Br)cc3)o2)CC1 | -71.3% (active)
c1ccc(Cc2c(-c3ccco3)nc3c4ccccc4ccn23)cc1 | -21.7% (inactive)
COc1cccc(CC2(CO)CCCN(Cc3ccc(OC(F)F)cc3)C2)c1 (stereo not given) | -9.05% (inactive)
COC(=O)c1ccc2nc(-c3ccc(C)cc3)c(Cc3ccc(OC)cc3C)n2c1 | 16% (inactive)
Cc1ccc(S(=O)(=O)N2CCC(C(=O)NCCC3=CCCCC3)CC2)cc1C | -2.64% (inactive)
Cc1ccc(S(=O)(=O)NCCC(=O)NC2CCN(Cc3ccccc3)CC2)cc1 | -11.3% (inactive)
CCOC(=O)c1c(C(C#N)C#N)cc(C)nc1C | 17.2% (inactive)
COc1ccc(OCCNS(=O)(=O)Cc2ccccc2)cc1 | 5.88% (inactive)
O=C(CSCc1ccccc1)Nc1ccccc1 | 0.36% (inactive)
COc1cc(OC)cc(-c2nc3ccccc3c(=O)n2NC(=O)c2cccnc2Cl)c1 | -0.823% (inactive)
CC(C)(C)c1nc2ccccc2c(=O)n1N1C(=O)c2ccccc2C1=O | -1.36% (inactive)
CC(=O)N(Cc1cc(=O)[nH]c2ccccc12)c1ccc(C)cc1C | 1.3% (inactive)
CCN(C[C@H]1N[C@@](CC)(C(=O)OC)[C@H]2C(=O)N(Cc3ccccc3)C(=O)[C@@H]12)S(=O)(=O)c1ccccc1 | -2.92% (inactive)
CCN(/N=C/c1ccccc1)c1cc(=O)n(C)c(=O)[nH]1 | 0% (inactive)
OC(CNCC1CCCO1)Cn1c2ccc(Br)cc2c2cc(Br)ccc21 (stereo not given) | -62.5% (active)
COc1ccc(C(CNC(=O)COc2ccccc2OC)N2CCCCC2)cc1 (stereo not given) | -6.28% (inactive)

SMILES | activity change
CC1(Oc2ccccc2-c2ccno2)CCN(Cc2ccc(-c3ccccc3)o2)C1 (stereo not given) | 5.25% (inactive)
Clc1ccc(C[n+]2cc(-c3ccc(Cl)cc3)n3c2CCC3)cc1 | -53.1% (active)
Cc1cc(N2CCN(C)CC2)nc2ccc(NC(=S)N3CCOCC3)cc12 | -0.695% (inactive)
CNC(=O)C[C@H]1C(=O)N(c2ccc(OC)cc2)C[C@@H]1Cc1ccccc1 | -12.1% (inactive)
Cc1cc2oc(=O)cc(CN3CCN(Cc4ccccc4)CC3)c2cc1C | 1.1% (inactive)
CNC(=O)C1CN(C(=O)c2cccc(S(=O)(=O)N3CCc4ccccc43)c2)c2ccccc2O1 (stereo not given) | 31.5% (inactive)
COC(=O)c1ccc(C23CC4(C2)[C@H](CN(Cc2cccnc2)[C@@H]4c2ccccc2)C3c2ccc(Cl)nc2)cc1 (stereo not given in full) | 24% (inactive)
Cc1noc(C)c1NC(=O)N(C)C[C@@H]1Oc2cc(Br)ccc2S(=O)(=O)N([C@@H](C)CO)C[C@H]1C | -11.1% (inactive)
Cc1nc(C(F)(F)F)ccc1C(=O)N1CCC1(C)C(=O)NS(=O)(=O)c1ccccc1Cl (stereo not given) | 27.9% (inactive)
O=C(Nc1ccnn1C1CCN(C/C=C/c2ccc(F)cc2)CC1)C1CCCC1 | -71.6% (active)
COc1ccc(N=C2C=CC(=O)O2)cc1 | 4.16% (inactive)
CCOc1ccc(C(C)=O)cc1COC(=O)c1cnc(Cl)c(Cl)c1 | -108% (active)
CSCCC(NC(=O)COc1ccccc1)C(=O)OCc1ccc(Cl)cc1 (stereo not given) | 6.8% (inactive)
COc1ccccc1C(=O)COC(=O)CNS(=O)(=O)c1ccc(NC(C)=O)cc1 | 9.71% (inactive)
Cc1ccc(C(=O)N/C(=C\c2cn(S(=O)(=O)N(C)C)c3ccccc23)C(=O)N2CCCC2)cc1 | -17.6% (inactive)
CC1(C)CCSC(/C=C/c2ccccc2)=N1 | -102% (active)
CC/C(=C\c1ccc(Cl)cc1)c1ccncc1 | 3.7% (inactive)
CCOC(=O)Cc1csc(NC(=O)Nc2ccccc2)n1 | -69.2% (active)
O=[N+]([O-])c1ccc(O)c(/C=N/Nc2ccccc2[N+](=O)[O-])c1 | -51.4% (active)
CCOC(=O)C1(Cc2ccccc2C(F)(F)F)CCN(C(=O)c2cc(C)n(C)n2)CC1 | 58% (inactive)
CCC1=C(OC(=O)N(CC)CC)N2C(=O)OC(=NCC3CC3)[C@]2(C)[C@H]2C1=CC[C@H]1C(=O)N(CC(=O)OC)C(=O)[C@H]12 | 25% (inactive)
Cc1nn(C(C)C(=O)NCCC2=CCCCC2)c(=O)c2nn(-c3ccccc3)c(C)c12 (stereo not given) | 14.5% (inactive)
